FBA Mtb inh: Mtb fructose-bisphosphate aldolase inhibition. 360,000 tested, 2.3% active. P9WQA3. purified M. tuberculosis FBA, fluorescence read-out. inhibition, % at 1 µM
PrPC surface inh: inhibitors of human cell surface prion protein PrPC; P04156; TR-FRET read-out; inhibition, % at 13.8 µM; 370,000 tested, 0.43% active; in the data active means inhibition above about 24%
RecA intein inh: blocks M. tuberculosis RecA intein splicing. 290,000 tested, 0.75% active. cell-free RecA intein splicing, fluorescence. inhibition, % (no concentration beside the values). AID 2221. P9WHJ3; in the data active means inhibition above about 30%
Target sequence (P9WHJ3 whole entry, looked up): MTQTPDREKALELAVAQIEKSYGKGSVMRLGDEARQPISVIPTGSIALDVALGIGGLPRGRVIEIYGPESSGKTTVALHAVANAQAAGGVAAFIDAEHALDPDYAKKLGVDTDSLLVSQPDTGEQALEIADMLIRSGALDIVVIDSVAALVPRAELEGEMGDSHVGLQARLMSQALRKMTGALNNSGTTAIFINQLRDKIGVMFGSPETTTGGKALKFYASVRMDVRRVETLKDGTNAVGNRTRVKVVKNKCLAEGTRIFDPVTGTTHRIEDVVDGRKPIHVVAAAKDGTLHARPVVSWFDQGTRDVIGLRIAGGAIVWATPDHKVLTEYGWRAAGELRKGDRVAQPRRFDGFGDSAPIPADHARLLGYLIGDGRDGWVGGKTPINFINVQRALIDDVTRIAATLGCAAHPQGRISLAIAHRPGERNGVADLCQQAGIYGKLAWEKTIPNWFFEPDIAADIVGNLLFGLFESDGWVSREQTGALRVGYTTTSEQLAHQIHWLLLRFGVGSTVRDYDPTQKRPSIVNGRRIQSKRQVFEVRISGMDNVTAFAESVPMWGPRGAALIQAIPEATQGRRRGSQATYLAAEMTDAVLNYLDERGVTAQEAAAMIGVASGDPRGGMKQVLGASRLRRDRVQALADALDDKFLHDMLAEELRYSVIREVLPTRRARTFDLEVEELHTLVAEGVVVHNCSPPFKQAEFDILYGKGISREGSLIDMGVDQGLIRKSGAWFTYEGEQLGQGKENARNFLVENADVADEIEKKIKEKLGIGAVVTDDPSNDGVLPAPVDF
BJeLR viability: BJeLR cell viability loss; BJeLR (HRASV12) viability, CellTiter-Glo ATP luminescence, 48 h; inhibition, % (no concentration beside the values); 300,000 tested, 0.17% active; in the data active means inhibition above about 50%
GDH-TPI counter-1: inhibits GDH-TPI coupling enzymes, artifact for Mtb FBA screen; GDH-TPI coupled enzyme counterscreen, NADH absorbance; inhibition, % at 4.8 µM; 360,000 tested, 1.2% active; AID 588335; in the data active means inhibition above about 30%
Mtb FBA inh conf: Mtb FBA inhibition, confirmed; shares compounds with FBA Mtb inh; purified M. tuberculosis FBA, fluorescence read-out; inhibition, % at 1 µM; 5,600 tested, 78% active
GDH-TPI counter-2: inhibits GDH-TPI coupling enzymes, flagging Mtb FBA hits; shares compounds with FBA Mtb inh; GDH-TPI coupled enzyme counterscreen, fluorescence; inhibition, % at 1 µM; 5,600 tested, 81% active; AID 652141; in the data active means inhibition above about 10%
GDH-TPI dose: inhibits GDH-TPI coupling enzymes in dose response; shares compounds with FBA Mtb inh; 170 tested, 79% active; AID 652145; IC50, µM; GDH-TPI coupled enzyme assay, fluorescence, artifact counterscreen; call rule not given here
Numbers stand for hits; – = inactive; · = no result given; + = active, no number. Rows were chosen to be rich in hits. Some 4.2% of all compounds tested hit in one or more screens of this group. Unless noted, no stated cut-off is given here; in the data, active means inhibition above about 27%; inactive means the rest.

SMILES | FBA Mtb inh | PrPC surface inh | RecA intein inh | BJeLR viability | GDH-TPI counter-1 | Mtb FBA inh conf | GDH-TPI counter-2 | others
NC(=O)c1c(NC(=O)C(=O)N2CCOCC2)sc2c1CCC2 | 33 | – | – | – | – | 117 | 89
CN(CC(=O)Nc1ccc(F)cc1)C(=O)c1cc(-c2ccco2)nc2ccccc12 | 30 | – | – | – | – | + | +
Nc1c(C(=O)NCc2ccc(F)cc2)c2nc3ccccc3nc2n1CCCN1CCOCC1 | 48 | – | – | – | – | + | +
COc1cccc(NC(=O)CN(C)C(=O)c2cc(-c3ccco3)nc3ccccc23)c1 | 69 | – | – | – | – | – | –
CC(=O)Nc1cncc(-c2ccccc2C(C)=O)n1 | – | – | · | · | – | · | ·
CS(=O)(=O)Nc1ccc(C2=NN(C(=O)c3ccco3)C(c3ccc(F)cc3)C2)cc1 (stereo unspecified) | 74 | – | – | – | – | 62 | 48
C=CCn1c(=O)c2ccccc2n2c(SCC(=O)O)nnc12 | – | – | – | – | – | · | ·
CN1CC=C2C(C#N)=C(N)C(C#N)(C#N)C(Cc3ccccc3)C2C1 (stereo unspecified) | 32 | – | – | – | – | 164 | 151
COc1cc(Cl)cc(/C=N\NC(=O)c2ccc3c(c2)OCO3)c1O | 27.2 | – | · | · | – | 135.2 | 113.9
CC(=O)c1cc2c(O)c(O)ccc2o1 | – | – | – | – | – | · | ·
CC1(c2nnnn2Cc2ccccc2)CCCCC(=O)N1Cc1cccs1 (stereo unspecified) | · | – | · | · | · | · | ·
COc1ccc(C#Cc2c(-c3ccccc3OC)oc3ccccc23)cc1 | · | – | · | · | · | · | ·
Cc1cc(OCC(=O)NCc2ccncc2)c2c3c(c(=O)oc2c1)CCC3 | – | – | – | – | – | · | ·
O=c1[nH]c(=O)n(Cc2ccccc2)c2nc(-c3ccco3)cc(C(F)(F)F)c12 | 27 | – | – | – | – | 72 | 64
Cc1ccc(C)c(NC(=O)Cn2nnc(-c3ccncc3)n2)c1 | · | – | · | · | · | · | ·
CCOC(=O)C1CCCN(C(=O)c2cc(-c3ccco3)nc3ccccc23)C1 (stereo unspecified) | 84 | – | · | · | – | + | 157
O=C(O)c1ccccc1Nc1ccccc1C(=O)O | – | – | – | – | – | · | ·
CO/N=C/Cc1c([N+](=O)[O-])c(C)nn1C | – | – | – | – | – | · | ·
CCNC(=S)N(CCN(C)C)Cc1cc2cc3c(cc2[nH]c1=O)OCO3 | 43.6 | – | – | – | – | 57.9 | 42.8
COc1ccccc1/C=C/C=N/n1c(-c2ccc(C)cc2)n[nH]c1=S | – | – | – | – | – | · | ·
Cc1ccc(S(=O)(=O)c2cc3c(=O)n4ccccc4nc3n(C)c2=N)cc1 | 40 | – | – | – | – | 52 | 42
Nc1nc2nc(-c3ccc(F)cc3)cc(C(F)(F)F)n2n1 | 41 | – | – | – | – | 50 | 40
Cc1oc2cc(O)ccc2c(=O)c1N1C(=O)c2ccccc2C1=O | – | – | – | – | – | · | ·
CCOc1ccc(/C=N/NC(=O)c2nnn(-c3nonc3N)c2COc2ccc(F)cc2)cc1 | – | – | – | – | – | · | ·
CC(C)(C)NC(=O)c1nc2nc(-c3ccccc3)cc(C(F)(F)F)n2n1 | 32 | – | – | – | – | 91 | 62
SMILES | FBA Mtb inh | PrPC surface inh | RecA intein inh | BJeLR viability | GDH-TPI counter-1 | Mtb FBA inh conf | GDH-TPI counter-2 | others
C=CCN1[C@H](C)COc2cccc(F)c2S1(=O)=O | · | – | · | · | · | · | ·
O=C(CCCCCN1C(=O)c2cccc3cccc(c23)C1=O)NC1CCS(=O)(=O)C1 (stereo unspecified) | 39.1 | – | – | – | – | 133.8 | 117.0
COc1ccccc1/C=C/C(=O)Nc1cccc(C(C)=O)c1 | – | – | – | – | – | · | ·
CCOC(=O)[C@]12CCCC=C1N(CCCOC)C(=O)[C@@H]2CC(=O)NCC12CC3CC(CC(C3)C1)C2 | · | – | · | · | · | · | ·
COc1ccc(-c2cc(C(=O)NCC3CCCO3)c3ccccc3n2)cc1 (stereo unspecified) | 46 | – | – | – | – | 178 | 173
CCOc1ccc(-c2cc(C(=O)NCCCN3CCN(CC)CC3)c3ccccc3n2)cc1 | 46 | – | – | – | – | 61 | 48
CCC(CC)C(=O)Nc1ccncc1 | · | · | – | – | · | · | ·
CC(C)Cc1ccc(CN2CCCC(NC(=O)c3cnc4ccccn4c3=O)C2)cc1 (stereo unspecified) | – | – | – | – | – | · | ·
CSc1nc(NCC(C)C)c2c3c(sc2n1)CN(C)CC3 | 49 | – | – | – | – | 59 | 57
CS(=O)(=O)N1CCC[C@]2(CC[C@@H](CCC#N)O2)C1 | · | – | · | · | · | · | ·
Cc1cc(N=Cc2c(O)n(-c3ccc(C)c(C)c3)c(=O)c3ccccc23)no1 | · | – | · | · | · | · | ·
CCOC(=O)c1nc(N)c(C(=O)OCC)[nH]1 | 59 | – | – | – | – | 198 | 166
Cc1c(C)c2ccc(O[C@@H]3O[C@H](CO)[C@H](O)[C@H](O)[C@H]3O)c(C)c2oc1=O | 34 | – | – | – | – | 49 | 44
c1ccc(CCCc2nc(-c3cccnc3)no2)cc1 | 77 | – | – | – | – | 52 | 37
CCOc1ccc(-n2c(SCC(=O)Nc3ccccc3-c3ccccc3)nnc2-c2cccs2)cc1 | · | – | · | · | · | · | ·
CCOc1ccc(CN(C)C(=O)CCNC(=O)c2ccco2)cc1 | – | – | · | · | – | · | ·
CC1(C)CC(=O)C(C=Nc2ccc(O)cc2)=C(O)C1 | – | – | – | – | – | · | ·
COc1cc(C2Nc3ccccc3C(=O)N2NS(C)(=O)=O)ccc1O (stereo unspecified) | – | – | – | – | – | · | ·
Cc1oc(C)c(C(=O)Nc2ccc(CC(=O)O)cc2)c1C(=O)Nc1ccc(CC(=O)O)cc1 | 48 | – | – | – | – | – | – | GDH-TPI dose=–
O=C(NCC1CCCO1)c1cc2c(=O)[nH]c3ccccc3c2s1 (stereo unspecified) | 35 | – | – | · | – | 53 | 55
O=C(O)CCCC(=O)Nc1ccc(C(=O)NCc2cccnc2)cc1 | – | – | · | – | – | · | ·
CCCC[C@H]1C2CC(OC(=O)Nc3ccc(C#N)cc3)C(C2)[C@H]2CCCCN21 (stereo partly specified) | · | – | · | · | · | · | ·
O=C1NC(c2cccc3ccccc23)Nc2ccccc21 (stereo unspecified) | 29 | – | · | · | – | 37 | 32
CCCCCCCC(=O)N[C@H]1CC[C@@]23CCCN2C(=O)CCC[C@H]3[C@H]1CCC | · | – | · | · | · | · | ·
N#CC1(NC(=O)COC(=O)c2ccc(Cl)nc2)CCCCC1 | – | – | – | – | – | · | ·

Screening results from PubChem.
